Where “and” joins values, the source holds several entries; their conditions need not be identical. Equal entries are not always repeated. About 4,500 (2.2%) of roughly 200,000 compounds were called active. Inconclusive results (about 12%) are left out. The sample as a whole holds a higher share of actives than the screen did. A number with no mark means an inactive call. The call rests on the fitted dose curve; in most records, active means well fitted inhibition curve with a large enough effect; inconclusive means small, poorly fitted or top-dose-only effect, or effect the other way; inactive means flat fitted curve, though single readings scatter.
Each compound was assayed against Cruzipain (Trypanosoma cruzi) (UniProt P25779) (assay: qHTS Assay for Promiscuous and Specific Inhibitors of Cruzain (without detergent)). Details: purified cruzain, Z-FR-AMC fluorescence, no detergent.
Description: Cruzain is a cysteine protease from the tropical parasite Trypanosoma cruzi. Dual qHTS experiment was performed against the NCGC compound collection in order to 1) identify novel inhibitors of the enzyme and 2) profile the compound collection for promiscuous inhibitors operating via colloidal aggregation (by performing detergent-free and detergent-containing comparison screens). Cruzain was assayed by the use of fluorogenic coumarin-based substrate Z-FR-AMC: proteolytic cleavage releases AMC, whose fluorescence is measured at 360 nm excitation and 450 nm emission. Purified cruzain was supplied by the labs of Prof. James McKerrow and Brian Shoichet, UC San Francisco.
This assay had 0.00005% Triton X-100 concentration. See also releated assay "qHTS Assay for Promiscuous and Specific Inhibitors of Cruzain (with detergent)" with 0.01% Triton X-100.
See following references for additional details:
Assay Provider: Shoichet, Brian; University of California, San Fancisco
Screening Center PI: Austin, C.P.
Screening Center: NIH Chemical Genomics Center [NCGC]
Buffer: 100 mM Sodium Acetate, pH 5.5, 5 mM DTT, Triton X-100 concentration: 0.01%.
Buffer in columns 3 and 4 as negative control (no enzyme).
Substrate solution: 2 uM final concentration of Z-FR-AMC (catalog number I-1160, Bachem) dispensed throughout the plate.
Enzyme: 1.5 nM Cruzain final concentration in columns 1, 2, 5-48. Column 1 is neutral (100% activity). Column 2 contained titration of covalent inhibitor K11777, starting concentration 1 mM, then 1:2 dilution in duplicate).
Three uL of enzyme or buffer were dispensed to 1536-well Greiner black solid bottom plates. Compounds and controls (23 nL) were transferred via Kalypsys PinTool. The plates were incubated for 15 min at room temperature, and then 1 uL of substrate solution was added to start the reaction. The plates were immediately transferred to and read 4 times every 30 seconds for 2 min on ViewLux High-throughput CCD imager (Perkin-Elmer) using 360 nm excitation and 450 nm emission fluorescence protocol. The fluorescence intensity difference between the third and the first time points (time lapse of 60 seconds) was used to compute reaction progress.
Further: nearly all actives have a fitted effect of over 40% in size.
Potency means the concentration at half of the fitted maximal effect.

Chain of Cruzipain (Trypanosoma cruzi) (P25779 123-467 limits assumed): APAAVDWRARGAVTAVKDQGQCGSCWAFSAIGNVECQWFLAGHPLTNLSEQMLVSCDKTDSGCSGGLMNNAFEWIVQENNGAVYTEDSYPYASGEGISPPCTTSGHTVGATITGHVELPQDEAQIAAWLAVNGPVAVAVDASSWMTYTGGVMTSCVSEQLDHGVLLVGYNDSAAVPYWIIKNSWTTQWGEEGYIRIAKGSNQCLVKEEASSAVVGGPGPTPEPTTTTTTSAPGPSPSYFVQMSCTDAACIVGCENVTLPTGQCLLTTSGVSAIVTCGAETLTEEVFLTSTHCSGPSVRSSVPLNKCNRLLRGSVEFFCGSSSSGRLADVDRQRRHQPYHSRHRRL

Row | Structure (SMILES) | max response, negative = inhibition | Potency
1 | Cc1csc(NC(=S)Nc2cccc(Cl)c2)n1 | -0.724% | 
2 | Cc1ccc(CNC(=O)CSC2=Nc3ccccc3C3=NC(C)C(=O)N23)cc1 (centres undefined) | -15.8% | 
3 | C=CC(=O)c1ccc2ccccc2c1 |  | 2.51 µM (active)
4 | CCOC(=O)c1cccc(NS(=O)(=O)c2cn(C)c(C)n2)c1 | 6.22% | 
5 | CC1CCCN(c2csc3ccc(F)cc3c2=O)C1 (centres undefined) | 1.1% | 
6 | Cc1cccc(N2C(=O)c3cccnc3C2=O)c1 | -4.26% | 
7 | Cc1ccccc1-c1nc(CS(=O)(=O)CC(=O)Nc2cc(Cl)cc(Cl)c2)c(C)o1 | -28.1% | 
8 | Cc1ccc(C)c(NC(=O)C(OC(=O)c2ccc(C)s2)c2ccccc2)c1 (centres undefined) | 12.2% | 
9 | CCOC(=O)N1CCN(Cc2oc(CO)cc(=O)c2O)CC1 |  | 1.58 µM (active)
10 | Cc1ccccc1CS(=O)(=O)CC1Nc2ccc(C(=O)NCc3ccc(Cl)cc3)cc2NC1=O (centres undefined) | -11.5% | 
11 | COc1ccc(C(CC(=O)O)NC(=O)Cc2ccccc2)cc1 (centres undefined) | 10.2% | 
12 | CCOC(=O)c1ccc(-c2ccc(/C=C(\C#N)C(=O)Nc3ccc(C)cc3)o2)cc1 | -9.9% | 
13 | O=C(NCc1ccccn1)c1cc(-c2ccccc2Cl)on1 | -2.8% | 
14 | O=c1cc(-c2ccccc2)n2c(SCc3ccccc3)nnc2[nH]1 | -3.24% | 
15 | O=C(NNc1c2ccccc2nc2ccccc12)c1cc2ccccc2cc1O |  | 7.94 µM (active)
16 | Cc1ccccc1OCc1nnc(SCC(=O)N2c3ccccc3Sc3ccc(Cl)cc32)o1 |  | 12.6 µM (active)
17 | Cc1ccc(-c2nn(-c3ccccc3)cc2/C=N/NC(=O)c2ccc3c(c2)OCO3)cc1 |  | 25.1 µM (active)
18 | COc1ccc(C(=O)Cc2cnn(-c3ccccc3)c2)c(O)c1 | 4.15% | 
19 | O=C(CSc1nc2ccccc2o1)N1CCN(c2ccc(Cl)cc2)CC1 |  | 10 µM (active)
20 | Cc1nnc(N2CCCC(C(=O)NCCN(C)C)C2)c2nn(-c3ccccc3)c(C)c12 (centres undefined) | -14.7% | 
21 | COc1cccc(C(=O)c2sc3nc(-c4ccccc4)cc(C(F)(F)F)c3c2N)c1 | -13.2% | 
22 | O=c1c(O)c(Br)ccc2c(Br)c(O)c(O)c(O)c12 | -27.1% | 

Row | Structure (SMILES) | max response, negative = inhibition | Potency
23 | Clc1ccccc1CSc1nncn2c1cc1occc12 | -9.48% | 
24 | COc1cc(C(CC(=O)NCCC(C)C)N2Cc3ccccc3C2=O)cc(OC)c1OC (centres undefined) | 2.58% | 
25 | Cc1ccc(N2CCN(C(=O)CCc3c(C)nc4c(c3C)c(=O)n(C)c(=O)n4C)CC2)c(C)c1 | 6.51% | 
26 | Cc1ccc(-c2c3c(=O)n(C)c(=O)n(C)c3cn2-n2cnnc2)cc1 |  | 12.6 µM (active)
27 | COc1cc(NC(=S)NCCSc2ccc(C)cc2)cc(OC)c1 |  | 0.251 µM (active)
28 | Cc1ccc(S(=O)(=O)NCCC(=O)Nc2ccc(C)c(Cl)c2)cc1C | -0.389% | 
29 | CCOC(=O)C1=C(C)Nc2sc(C(=O)c3ccc(Br)cc3)c(N)c2C1c1ccc(C(=O)OC)cc1 (centres undefined) |  | 10 µM (active)
30 | CCc1ccc(NC(=O)N2CCN(C(=O)c3nsc4ccccc34)CC2)cc1 | -5.87% | 
31 | O=C(Nn1c(-c2ccccc2)nc2ccccc2c1=O)c1ccc([N+](=O)[O-])cc1 | 8.42% | 
32 | CCN(C(=O)CSc1nnc(C)n2c1cc1occc12)c1ccccc1 | -4.51% | 
33 | N#Cc1cc([N+](=O)[O-])ccc1Oc1cccc(/C=N/NC(=O)c2ccc(Cl)cc2)c1 |  | 20 µM (active)
34 | CC(C)NC(=O)CSc1nnc(COc2ccccc2Cl)o1 | -5.33% | 
35 | CCc1ccccc1NC(=O)c1ccc2nc(CCc3ccccc3)oc2c1 | 1.42% | 
36 | COCCn1c(=O)c(-c2cccs2)nc2cncnc21 | 2.13% | 
37 | O=S(=O)(NCC(c1ccco1)N1CCOCC1)c1cc(F)ccc1F (centres undefined) | -1.04% | 
38 | O=C(c1ccco1)n1nc(-c2ccc(Cl)cc2)nc1NCc1ccccc1 | 14.9% | 
39 | COC(=O)c1cnc(N2CCN(c3ccccc3OC)CC2)c2ccccc12 | 5.66% | 
40 | CCS(=O)(=O)N1CCc2cc(C(=O)NCc3ccc(OC)cc3)ccc21 | -7.6% | 
41 | CCOc1ccc(CNC(=O)CCC(=O)N2CCSc3ccccc32)cc1 | 1.55% | 
42 | Cc1onc(-c2ccc(F)cc2F)c1C(=O)Nc1cccc(C(F)(F)F)c1 | -6.18% | 
43 | O=C(O)Cc1ccc(-c2ccccc2)cc1 | -11.7% and 9.66% | 
44 | CC(=O)c1cccc(NC(=O)CSc2nc3c(c(=O)[nH]2)CCC3)c1 | -3.06% | 

From PubChem BioAssay AID1476 (National Center for Advancing Translational Sciences (NCATS), 2009)
